Data: PubChem BioAssay (NCI)
Compounds without any hit were thinned out: in the full panel of roughly 83,000, 20% have a hit.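 How to read the values: 0–100, growth inhibition (40 = 60% inhibited); 0, no net growth; -100 to 0, cell death (-40 = 40% of starting cells died; -100 = all dead).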 The source made the active and inactive calls. Rule for the calls: active = growth percent below 10; inactive = the rest.

Each compound was assayed on SK-OV-3 ovarian (assay: NCI-60 one-dose screen, 48 h (100 = growth as untreated, 0 = no growth, -100 = all killed)). Settings: 10 µM unless noted.
In the case of CC(Br)C(O)c1cc2c(cc1Br)OCO2 (stereo unspecified), the growth was 118% (inactive).
For OC1CC2c3ccccc3C1c1ccccc12 (stereo unspecified), the growth was 112% (inactive).
With Cc1cc(C)c(S(=O)(=O)N2CCN(c3cc4c(cc3F)c(=O)c(C(=O)O)cn4C3CC3)CC2)c(C)c1 the growth was 81.6% (inactive).
For O=C(c1ccccc1)C(Cl)C(Cl)c1ccccc1 (stereo unspecified), the growth was 138% (inactive).
CC/C(=C(\c1ccc(O)cc1)c1ccc(OCCN(C)CCN(C)C(=O)CCC(=O)c2c(C)[nH]c(/C=C3\N=C(c4ccc[nH]4)C=C3OC)c2C)cc1)c1ccccc1 was tested, and the growth was 111% (inactive).
For NC(=O)c1ccc2c(c1)OCO2, the growth was 130% (inactive).
For NC(=O)NNC(=O)c1ccccc1, the growth was 123% (inactive).
With O=c1c2cccc3c(Nc4ccc(F)cc4)ccc(c32)c2nc3ccccc3n12 the growth was 101% (inactive).
With C=C1C(=O)O[C@H]2[C@H]1CC/C(COC(=O)NCc1cc(OC)c(OC)c(OC)c1)=C\CC[C@@]1(C)O[C@@H]21 the growth was 101% (inactive).
For Cc1cc(C(=O)O)c(N)c(C)n1, the growth was 129% (inactive).
Cc1ccc(Nc2ncnc3c2sc2ncccc23)cc1 was tested, and the growth was 101% (inactive).
COc1ncc(-c2ccc3ncnc(Nc4cccc(Cl)c4)c3c2)cc1NS(=O)(=O)C1CC1 was tested, and the growth was 8.08% (active).
With O=C(Nc1ccc(I)cc1)c1cccc([N+](=O)[O-])c1O the growth was -2.55% (active).
COC(=O)c1ccc(C)cc1 was tested, and the growth was 99.6% (inactive).
COc1ccc(C2CC(=O)Nc3c2c(C)nn3-c2nc3ccccc3[nH]2)cc1OC (stereo unspecified) was tested, and the growth was 17.7% (inactive).
C=C1C(=O)O[C@H]2[C@H]1CC/C(COC(=O)NCCc1cccc(OC)c1)=C\CC[C@@]1(C)O[C@@H]21 was tested, and the growth was 90.3% (inactive).
For Cc1nc2sccn2c1-c1csc(Nc2ccccc2Cl)n1, the growth was 75.9% (inactive).
For Cc1nc2scc(-c3ccccc3)n2c(=O)c1CCO, the growth was 105% (inactive).
For COc1ccc(/C=C\c2cc(OC)c(OC)c(OC)c2)c(NS(=O)(=O)c2ccc(C(C)(C)C)cc2)c1O, the growth was 31% (inactive).
With CCCCCCOc1ccc(C2(Cl)c3ccccc3N(C)c3ccccc32)cc1 the growth was 60.7% (inactive).
In the case of Cc1ccccc1C(=O)c1ccccc1C(=O)O, the growth was 118% (inactive).
For CC1CCc2c(sc(NC(=O)CSc3nnc4ccccn34)c2C(N)=O)C1 (stereo unspecified), the growth was 131% (inactive).
In the case of COc1ccc2c(c1)C=CC(C#N)N2C(=O)c1ccccc1 (stereo unspecified), the growth was 43.5% (inactive).

What follows are compounds tested on IGROV1 ovarian in the same assay as above. Settings: 10 µM unless noted.
With Cc1cc(C)c(S(=O)(=O)N2CCN(c3cc4c(cc3F)c(=O)c(C(=O)O)cn4C3CC3)CC2)c(C)c1 the growth was 35.7% (inactive).
For Cc1cc(Cl)ccc1OC(C)C(=O)Nc1nnc(C2CC2)s1 (stereo unspecified), the growth was -51.7% (active).
In the case of Cc1sc2nc(CSc3nnc(-c4ccco4)o3)[nH]c(=O)c2c1C, the growth was 109% (inactive).
In the case of CCCCCCCCCCCCCCCCCCOc1cccc(CCOP(=O)(O)OCC[N+](C)(C)C)c1, the growth was 39% (inactive).
For C=CCOc1ccc(/C(O)=C2\C(=O)C(=O)N(c3nccs3)C2c2ccccc2F)cc1 (stereo unspecified), the growth was 3.7% (active).
CC/C(=C(\c1ccc(O)cc1)c1ccc(OCCN(C)CCN(C)C(=O)CCC(=O)c2c(C)[nH]c(/C=C3\N=C(c4ccc[nH]4)C=C3OC)c2C)cc1)c1ccccc1 was tested, and the growth was 81.6% (inactive).
For Cc1ccc(Oc2nc3ccccc3cc2-c2nnc(Cn3c(COc4ccccc4)nc4ccccc43)o2)cc1, the growth was 37.8% (inactive).
With CCOC(=O)c1cc(/C(=N\O)c2cc(OC)c(OC)c(OC)c2)n2cc(C)cc(C)c12 the growth was 57.5% (inactive).
For Cc1ccc(Nc2ncnc3c2sc2ncccc23)cc1, the growth was 105% (inactive).
For COc1ncc(-c2ccc3ncnc(Nc4cccc(Cl)c4)c3c2)cc1NS(=O)(=O)C1CC1, the growth was -38.6% (active).
With O=C(Nc1ccc(I)cc1)c1cccc([N+](=O)[O-])c1O the growth was 30.4% (inactive).
In the case of COc1cc(NC(=O)CCl)ccc(=O)c1, the growth was 58.1% (inactive).
For CCCCCCCC/C=C\CCCCCCCCOc1ccccc1CCOP(=O)(O)OCC[N+](C)(C)C, the growth was 9.7% (active).
With COc1ccc(/C(=N/O)c2cc(OC)c(OC)c(OC)c2)c(OC)c1N the growth was 55% (inactive).
COc1ccc(-c2cn[nH]c2-c2cc(OC)c3c(c2)OCCO3)cc1 was tested, and the growth was 50.2% (inactive).
For CCN(Cc1ccccc1)c1ccc(SC#N)cc1, the growth was 103% (inactive).
With Cc1ccc2c(c1)C(C)Cc1c(ncnc1-n1cnc3ccccc31)N2C (stereo unspecified) the growth was 37.6% (inactive).
With Cc1nc2sccn2c1-c1csc(Nc2ccccc2Cl)n1 the growth was 60.5% (inactive).
C=CCc1cc(Cl)cc2c(OC(C)=O)c(C(C)=O)c(-c3ccccc3)nc12 was tested, and the growth was 82.3% (inactive).
Cc1nc2scc(-c3ccccc3)n2c(=O)c1CCO was tested, and the growth was 98.1% (inactive).
In the case of COc1ccc(/C=C\c2cc(OC)c(OC)c(OC)c2)c(NS(=O)(=O)c2ccc(C(C)(C)C)cc2)c1O, the growth was 38.5% (inactive).
CC(C)C[C@H](NC(=O)[C@H](Cc1ccccc1)n1ccc(N2CCCCC2)cc1=O)B(O)O was tested, and the growth was 46.2% (inactive).
CC1CCc2c(sc(NC(=O)CSc3nnc4ccccn34)c2C(N)=O)C1 (stereo unspecified) was tested, and the growth was 33.8% (inactive).
